Source: PubChem BioAssay
Shiga inhibitor = blocks Shiga toxin action in Vero cells | inhibition, % at 38.7 µM | Vero cells, Shiga toxin protein synthesis inhibition reporter | AID 2315 | actives 9.2% (n = 290,000); in the data active = inhibition mostly above about 28%, no sharp cut-off; inactive = mostly below about 43%
NS1 inh = inhibitors of influenza NS1 protein function | actives 0.4% (n = 270,000) | AID 2326 | Potency, µM (highest dose often 46.1 µM); calls by dose curve; also: actives are rising curves; nearly all actives have a fitted effect of over 50% in size
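In this qHTS, NS1 from influenza A is expressed in budding yeast, where it slows growth. Cells are switched from glucose to 2% galactose medium (pH 6.0, -URA), treated with compound, and growth recovery is read at OD600.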
Sm TGR inh = S. mansoni TGR enzyme inhibition; AID 485364; purified TGR, DTNB reduction, TNB absorbance 405 nm; actives 3% (n = 360,000); Potency, µM (titrated, usually from 114 µM), actives largely listed as inhibitors; Q962Y6; also: nearly all actives have a fitted effect of over 60% in size
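First, TGR (20 nM dispensed) and NADPH were mixed with compound. Second, a 15 min room-temperature incubation followed. Third, further NADPH and then DTNB were added to start the reaction. Finally, TNB absorbance was monitored kinetically.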
Pf growth 48h = P. falciparum growth inhibition at 48 hours (one generation) | P. falciparum luciferase growth in erythrocytes, 48 h | Potency, µM (titrated, usually from 28.7 µM), most hits filed as inhibitors | actives 5.9% (n = 310,000) | AID 504832
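Here the parasites carry a stable luciferase gene and grow inside erythrocytes in Albumax-based RPMI medium with compound for one erythrocytic cycle. Activity is scored as loss of luminescent signal.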
Pf growth 96h = inhibits malaria parasite growth, 96 h; Potency, µM (series often up to 28.7 µM), usual class: inhibitors; actives 6.9% (n = 320,000); P. falciparum luciferase reporter growth, 96 h
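Compounds incubated with erythrocytes infected by luciferase-expressing P. falciparum (2% hematocrit, 0.05% parasitemia final) for 96 hours, 37 C in 5% CO2. Growth inhibition scored as decreased luciferase luminescence.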
CHX counter = counter-screen hit for Shiga toxin inhibitors, cycloheximide. cell reporter, cycloheximide protein synthesis inhibition counterscreen. actives 12% (n = 300,000). max response, %; in the data active = max response mostly above about 13%, no sharp cut-off; inactive = mostly below about 14%; also: read at 38.3 µM for the half of the compounds with a filed dose
Of the large screens only hits and unclear results are named; the others gave an inactive call. Hits are enriched below; roughly 21% of the tested compounds scored in any of these assays. Unless noted, calls follow the shape of the dose curve; as a rule, active = well fitted curve in the direction sought with a large enough effect; inconclusive = small, poorly fitted or top-dose-only effect, or another doubt; inactive = no such curve, though single readings can be large; an effect the other way counts as inactive or inconclusive.

CC1CCCCN1C(=O)c1cc(-c2ccc(Cl)c(Cl)c2)on1 (stereo unspecified)	CHX counter 29
C=CCC(CC=C)(CNC(=O)C(=O)Nc1cc(C)ccc1OC)c1ccc(OC)c(OC)c1	none (no result: Shiga inhibitor, NS1 inh, Pf growth 48h, Pf growth 96h, CHX counter)
Cc1nnc2n(-c3ccccc3)c(=O)c3c4c(sc3n12)CCCC4	none
COc1cccc(NC(=O)CCNC(=O)Cn2cnc3ccccc3c2=O)c1	none (no result: Shiga inhibitor, NS1 inh, Pf growth 48h, Pf growth 96h, CHX counter)
COc1cc(CNCc2ccccn2)ccc1OCc1ccc(Cl)cc1Cl	Pf growth 48h inconclusive, Pf growth 96h 10µM
COc1ccc2[nH]c(=O)c(C(c3nnnn3C3CCCC3)N3CCN(Cc4ccc5c(c4)OCO5)CC3)cc2c1 (stereo unspecified)	Pf growth 48h 12µM, Pf growth 96h inconclusive
CCn1c(=NC(=O)CS(=O)(=O)c2ccc(F)cc2)sc2cccc(OC)c21	Pf growth 48h 12µM, Pf growth 96h inconclusive (no result: Shiga inhibitor, NS1 inh, CHX counter)
S=C(NCC1CCCO1)Nc1ccc(Cl)cc1Cl (stereo unspecified)	Shiga inhibitor 143, Sm TGR inh 50µM, Pf growth 96h inconclusive, CHX counter 46
O=C1CN(C(=O)COC(=O)c2ccccc2NCc2ccco2)c2ccccc2N1	none (no result: Pf growth 96h)
O=[N+]([O-])c1ccc(CNc2ccc(Cl)cc2)s1	Sm TGR inh inconclusive, Pf growth 96h inconclusive, CHX counter 13
CCOC(=O)Cc1nnc(NC(=O)C2CCCCC2)s1	none (no result: Sm TGR inh)
COc1ccc(CCN2C(=O)CC(NCCc3ccc(S(N)(=O)=O)cc3)C2=O)cc1OC (stereo unspecified)	Sm TGR inh 18µM (no result: Pf growth 48h)
COc1ccc(NC(=O)Nc2nccs2)cc1	Shiga inhibitor 85, CHX counter 32 (no result: Pf growth 96h)
C[C@@H](C(=O)Nc1ccc2ccccc2c1)[C@H]1C[C@]1(C)[C@H](N)c1ccccc1	none (no result: NS1 inh, Sm TGR inh, Pf growth 48h, Pf growth 96h)
Cc1c(/C=C/C(=O)c2ccc(Cl)s2)cnn1C	CHX counter 27
O=C(CSc1nc2ccccc2nc1Cc1ccccc1)Nc1ccc2c(c1)OCO2	none (no result: Shiga inhibitor, NS1 inh, Pf growth 48h, Pf growth 96h, CHX counter)
Cc1ccc(-n2ncc3c(NCc4ccco4)ncnc32)c(C)c1	Sm TGR inh 39.8µM, Pf growth 96h inconclusive, CHX counter 15.9
CC(C)Cn1c(CCNC(=O)c2ccco2)nc2ccccc21	Pf growth 96h inconclusive, CHX counter 31
CCOC(=O)C1=C(COC(=O)/C=C/c2ccccc2F)NC(=O)NC1C (stereo unspecified)	none (no result: Shiga inhibitor, NS1 inh, CHX counter)
CN(C)C/C=C(/c1ccc(Br)cc1)c1cccnc1	Pf growth 48h 12µM, Pf growth 96h 15µM (no result: Shiga inhibitor, Sm TGR inh, CHX counter)
CCOc1cc(/C=C2\N=C(SC(C)C(N)=O)N(c3ccc(OC(F)F)cc3)C2=O)ccc1O (stereo unspecified)	Sm TGR inh inconclusive, Pf growth 96h 1.2µM
Cc1c(NC(=O)c2ccc(OC(C)C)cc2)cccc1-c1nc2ncccc2o1	none (no result: Shiga inhibitor, NS1 inh, Pf growth 48h, Pf growth 96h, CHX counter)
COc1cc(C(=O)N(Cc2cccnc2)c2nc3cc(C)c(C)cc3s2)cc(OC)c1OC	none (no result: Shiga inhibitor, NS1 inh, Pf growth 48h, Pf growth 96h, CHX counter)
CCOc1ccccc1NC(=O)c1ccccc1-c1nc(-c2ccccc2)no1	Pf growth 48h inconclusive, Pf growth 96h 8.28µM, CHX counter 26.8
COc1cc(NC(=S)NC2CC(C)(C)NC(C)(C)C2)cc(OC)c1	none
O=C(c1ccccc1C(=O)N1CCN(c2ccccc2)CC1)N1CCN(c2ccccc2)CC1	Pf growth 48h inconclusive
COc1cccc(/C=C/C(=O)OC(C)C(=O)Nc2c(C)n(C)n(-c3ccccc3)c2=O)c1 (stereo unspecified)	none (no result: NS1 inh)
COC(=O)c1ccc(Oc2nc(C)cc(Oc3ccccc3)n2)cc1	Pf growth 48h inconclusive
